# Measured values from PubChem BioAssay (NCI).
# The panel holds about 83,000 compounds, 20% with a hit somewhere; the sample as a whole holds those more often.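 Method: cells in 96-well plates; compound added at one concentration; 48 h incubation; percent growth measured; values under 10 scored active.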 Calls of active or inactive are those of the source.
# Experiments:
# Test in all cases: NCI-60 one-dose screen, 48 h (100 = growth as untreated, 0 = no growth, -100 = all killed)
# NCI-H322M lung = settings: 10 µM unless noted
# HOP-62 NSCLC = settings: 10 µM unless noted
# NCI-H522 lung = settings: 10 µM unless noted
# SNB-19 CNS = settings: 10 µM unless noted
# U251 CNS = settings: 10 µM unless noted
# EKVX NSCLC = settings: 10 µM unless noted
# TK-10 renal = settings: 10 µM unless noted
# CCRF-CEM leukemia = settings: 10 µM unless noted
# SR leukemia = settings: 10 µM
# SK-OV-3 ovarian = settings: 10 µM unless noted
# IGROV1 ovarian = settings: 10 µM
# HS 578T breast = settings: 10 µM unless noted
# T-47D breast = settings: 10 µM unless noted
# BT-549 breast = settings: 10 µM
# MCF7 breast = settings: 10 µM unless noted
# HCC-2998 colon = settings: 10 µM unless noted
# HOP-92 NSCLC = settings: 10 µM unless noted
# RPMI-8226 leukemia = settings: 10 µM unless noted
# NCI-H226 lung = settings: 10 µM unless noted
SMILES,growth (NCI-H322M lung),growth (HOP-62 NSCLC),growth (NCI-H522 lung),growth (SNB-19 CNS),growth (U251 CNS),growth (EKVX NSCLC),growth (TK-10 renal),growth (CCRF-CEM leukemia),growth (SR leukemia),growth (SK-OV-3 ovarian),growth (IGROV1 ovarian),growth (HS 578T breast),growth (T-47D breast),growth (BT-549 breast),growth (MCF7 breast),growth (HCC-2998 colon),growth (HOP-92 NSCLC),growth (RPMI-8226 leukemia),growth (NCI-H226 lung)
[O]=[Sn]([CH]1CCCCC1)[CH]1CCCCC1,-96.7% (active),-91.8% (active),-72.6% (active),-84.4% (active),-85.2% (active),-24.3% (active),-93.8% (active),-42.2% (active),14.8% (inactive),-98.2% (active),-90.9% (active),-19.5% (active),-86.7% (active),-99.3% (active),-88% (active),-98.6% (active),,,
Cc1nnc([S-])s1.[Au+].c1ccc([PH+](c2ccccc2)c2ccccc2)cc1,84.2% (inactive),28.2% (inactive),-75.3% (active),19.2% (inactive),-59.9% (active),56.4% (inactive),-61.5% (active),0.579% (active),7.04% (active),,-25.4% (active),30.8% (inactive),-40.2% (active),33.9% (inactive),-64.1% (active),37% (inactive),-76.6% (active),-1.82% (active),
COC[CH2][Hg][C]#[C][Hg][CH2]COC,116% (inactive),98.5% (inactive),96.9% (inactive),108% (inactive),,,119% (inactive),,8.96% (active),96.5% (inactive),80.2% (inactive),85.3% (inactive),91.7% (inactive),111% (inactive),55.3% (inactive),103% (inactive),111% (inactive),,
CC(C)OC(=S)[S-].[Au+].c1ccc([PH+](c2ccccc2)c2ccccc2)cc1,99.4% (inactive),76% (inactive),-63.6% (active),25.1% (inactive),11.2% (inactive),82.9% (inactive),-3.22% (active),10.9% (inactive),3.82% (active),,2.28% (active),15.6% (inactive),,-3.75% (active),2.73% (active),50.8% (inactive),-23% (active),,
COc1cc(NCCCCCN=C(N)N)c2ncccc2c1,61.4% (inactive),45.7% (inactive),9.47% (active),37.5% (inactive),28.1% (inactive),65.4% (inactive),,39.8% (inactive),33.5% (inactive),94.9% (inactive),23.6% (inactive),,11.8% (inactive),,-51.1% (active),,66.7% (inactive),58.2% (inactive),
[N-]=[N+]=NC(C(=O)O)c1ccccc1 (stereo unspecified),101% (inactive),101% (inactive),87.3% (inactive),100% (inactive),104% (inactive),99.7% (inactive),106% (inactive),,83.9% (inactive),99.5% (inactive),98% (inactive),113% (inactive),103% (inactive),114% (inactive),88.2% (inactive),96.9% (inactive),,,
CC(=O)O[C@H]1C[C@H](O[C@H]2[C@@H](O)C[C@H](O[C@H]3[C@@H](O)C[C@H](O[C@H]4CC[C@@]5(C)C(CCC6C5C[C@@H](O)[C@]5(C)[C@@H](C7=CC(=O)OC7)CC[C@]65O)C4)O[C@@H]3C)O[C@@H]2C)O[C@H](C)[C@H]1O[C@@H]1O[C@H](CO)[C@@H](O)[C@H](O)[C@H]1O (stereo partly specified),,,,-100% (active),-100% (active),-98.3% (active),,-23.5% (active),-31% (active),-97.4% (active),7.96% (active),2.41% (active),-19% (active),-91% (active),-53% (active),-95% (active),-15.1% (active),-0.309% (active),-98.6% (active)
CCN(CC)c1ccc(C=C2C(=O)NC(=S)NC2=O)cc1,104% (inactive),98.1% (inactive),86.5% (inactive),88.9% (inactive),77% (inactive),99.5% (inactive),108% (inactive),38.9% (inactive),,,100% (inactive),88.6% (inactive),78% (inactive),98.5% (inactive),60.3% (inactive),,,-18.9% (active),
CC[C@]12C=CCN3CC[C@@]4(c5ccc(OC)cc5N(C)[C@H]4[C@@](O)(C(=O)OC)[C@@H]1OC(=O)CCCN1CCN(CCCC(=O)O[C@@H]4[C@]5(CC)C=CCN6CC[C@@]7(c8ccc(OC)cc8N(C)[C@H]7[C@@]4(O)C(=O)OC)[C@@H]65)CC1)[C@@H]32,-88.5% (active),-82.5% (active),-79.9% (active),-93.9% (active),-83.7% (active),-88.4% (active),,-56.7% (active),,-88.7% (active),-76.6% (active),-61.7% (active),-68.3% (active),-88.3% (active),-83.8% (active),,-63.3% (active),-55.2% (active),
ClCCN(CCCl)c1ccc(/C=C\c2ccnc3ccccc23)cc1,92.3% (inactive),120% (inactive),,88.8% (inactive),76.4% (inactive),81% (inactive),,71% (inactive),48.2% (inactive),,81.6% (inactive),89.9% (inactive),63.1% (inactive),70.5% (inactive),61.5% (inactive),91.6% (inactive),46.6% (inactive),,
Cn1cnnc1[S-].[Au+].c1ccc([PH+](c2ccccc2)c2ccccc2)cc1,89% (inactive),25.1% (inactive),-75% (active),11.4% (inactive),-43.1% (active),60.7% (inactive),-44.5% (active),1.22% (active),4.41% (active),,-1.4% (active),49.2% (inactive),-16.6% (active),36.8% (inactive),-56.5% (active),48.3% (inactive),-58.1% (active),,
O=C(N/N=C/c1ccc([N+](=O)[O-])o1)c1cc([N+](=O)[O-])cc([N+](=O)[O-])c1O,,,,100% (inactive),91.8% (inactive),108% (inactive),121% (inactive),98.3% (inactive),70.7% (inactive),101% (inactive),97% (inactive),104% (inactive),93.5% (inactive),103% (inactive),84.6% (inactive),102% (inactive),117% (inactive),99.8% (inactive),97.9% (inactive)
COc1cc(C2CC(=O)Nc3nc(N)[se]c32)c(OC)c2c1OCO2 (stereo unspecified),22.6% (inactive),32.7% (inactive),99.1% (inactive),51.9% (inactive),48% (inactive),94.4% (inactive),109% (inactive),104% (inactive),107% (inactive),78.3% (inactive),83.6% (inactive),91.2% (inactive),89% (inactive),,94.1% (inactive),121% (inactive),105% (inactive),119% (inactive),
NC(Cc1ccc(O)cc1)C(=O)N/N=C/c1ccc(N(CCCl)CCCl)cc1 (stereo unspecified),102% (inactive),95.4% (inactive),,,76.7% (inactive),92.7% (inactive),115% (inactive),27.9% (inactive),18% (inactive),90% (inactive),63.4% (inactive),91.9% (inactive),79.2% (inactive),73.3% (inactive),,,82.1% (inactive),,
COc1ccc(CN2CCN(Cc3ccccc3)CC2)c(O)c1,92.3% (inactive),93.4% (inactive),71.9% (inactive),104% (inactive),95.1% (inactive),,100% (inactive),87.1% (inactive),73.5% (inactive),95.7% (inactive),91.3% (inactive),102% (inactive),84.7% (inactive),,99.7% (inactive),89.4% (inactive),87.9% (inactive),,
CCOc1c(Cl)cc(CNC(C)C(O)c2ccccc2)cc1OC (stereo unspecified),92% (inactive),73.3% (inactive),69.1% (inactive),91.6% (inactive),34.3% (inactive),,90.5% (inactive),77.7% (inactive),10.8% (inactive),,66% (inactive),67.5% (inactive),86% (inactive),72.2% (inactive),42.9% (inactive),81.3% (inactive),27% (inactive),71.7% (inactive),
NC(=O)C(Br)CBr (stereo unspecified),,-40.8% (active),-81.7% (active),80.1% (inactive),,-73.1% (active),,-12.1% (active),,80% (inactive),,51.1% (inactive),1.22% (active),,2.57% (active),38.4% (inactive),-83.7% (active),-39.3% (active),-18.8% (active)
CCC[CH2][Sn]([CH2]CCC)([CH2]CCC)[O]C(=O)c1ccc(Cl)cc1Cl,-86.5% (active),-82.2% (active),-73.3% (active),-86.3% (active),-85.8% (active),-65% (active),-90.5% (active),,3.12% (active),-96% (active),-68.5% (active),-38.3% (active),-58.3% (active),-96% (active),,-90.9% (active),-84.6% (active),-29.7% (active),
O=C(CCc1ccco1)NC1CCN(CC2(c3ccc(Cl)cc3)CCC2)CC1,34.7% (inactive),39.3% (inactive),-22.2% (active),15% (inactive),7.34% (active),,-0.211% (active),6.1% (active),-24.6% (active),13.8% (inactive),30.1% (inactive),28.7% (inactive),15.4% (inactive),,,,-21.9% (active),-5.13% (active),
CCCC(C)(C)c1ccc2c(c1)OC(C)(C)[C@@H]1CC=C(C)C[C@@H]21,,,93.2% (inactive),103% (inactive),96.2% (inactive),106% (inactive),107% (inactive),84.2% (inactive),95.7% (inactive),89.2% (inactive),95.7% (inactive),100% (inactive),,97.7% (inactive),93.9% (inactive),109% (inactive),100% (inactive),92.9% (inactive),98.3% (inactive)
